Screens deposited in PubChem by National Center for Advancing Translational Sciences (NCATS).
ALOX12 inh = inhibitors of human 12S-lipoxygenase ALOX12 | Potency, µM (titrated, usually from 108 µM), without a hit: at the highest dose activity change, negative = inhibition, most hits filed as inhibitors | P18054 | hit rate 1.1% among 580,000 | AID 1671190 | purified 12hLO, xylenol orange hydroperoxide absorbance; also: potency is read from the fitted curve at half-maximal effect
Target sequence (P18054 whole entry, looked up): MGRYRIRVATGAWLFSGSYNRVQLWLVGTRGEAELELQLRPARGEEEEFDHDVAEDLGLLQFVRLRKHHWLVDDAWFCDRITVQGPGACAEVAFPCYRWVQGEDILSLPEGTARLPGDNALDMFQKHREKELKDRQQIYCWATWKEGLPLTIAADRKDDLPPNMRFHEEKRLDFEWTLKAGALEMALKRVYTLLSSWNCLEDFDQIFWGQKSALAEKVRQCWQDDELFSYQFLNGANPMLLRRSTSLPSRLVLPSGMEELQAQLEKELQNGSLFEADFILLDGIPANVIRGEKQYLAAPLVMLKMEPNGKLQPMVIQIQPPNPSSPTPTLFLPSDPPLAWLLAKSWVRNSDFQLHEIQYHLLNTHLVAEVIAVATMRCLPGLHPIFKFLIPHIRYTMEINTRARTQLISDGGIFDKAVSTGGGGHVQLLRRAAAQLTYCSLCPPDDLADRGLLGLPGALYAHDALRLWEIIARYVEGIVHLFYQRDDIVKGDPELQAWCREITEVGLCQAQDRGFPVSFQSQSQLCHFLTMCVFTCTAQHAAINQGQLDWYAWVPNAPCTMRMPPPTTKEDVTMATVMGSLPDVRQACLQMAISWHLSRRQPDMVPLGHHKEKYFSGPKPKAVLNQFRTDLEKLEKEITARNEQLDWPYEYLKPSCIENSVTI
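Purified human 12hLO at 150 nM in 25 mM Hepes, 0.01% Triton X-100, pH 7.0, preincubated 15 min at room temperature with compound. Reaction started with 40 uM arachidonic acid, 30 min at room temperature. Hydroperoxide measured by Fe-xylenol orange, 573/405 nm absorbance ratio.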
HT1080 IDH1KD tx = HT-1080 IDH1 knockdown cell toxicity (counter line); hit rate 2% among 360,000; Potency, µM (doses to about 46.1 µM), without a hit: at the top dose activity, negative = toxicity, actives largely listed as cytotoxic; HT-1080 IDH1 knockdown viability, ATP luminescence, 48 h; AID 686971;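 also: potency is read from the fitted curve at half-maximal effect; 0% = DMSO wells and -100% = cell-free medium wells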
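CellTiter-Glo luminescence after 48 h compound exposure at 37 degrees C of IDH1-knockdown HT-1080 cells in 5% FBS RPMI. %Activity scaled between DMSO wells and cell-free media wells, with curves fitted and assigned curve classes.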
HT1080-NT tox = kills 2HG-producing HT-1080-NT fibrosarcoma cells; Potency, µM (titrated, usually from 46.1 µM), for the others: at the highest dose activity, negative = less viability, actives largely listed as cytotoxic; AID 686970; HT-1080-NT fibrosarcoma viability, CellTiter-Glo ATP luminescence, 48 h; hit rate 1.6% among 360,000;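 also: NT is the 2HG producing partner of a matched IDH1 knockdown line; potency is read from the fitted curve at half-maximal effect; 0% = DMSO-treated cells and -100% = media-only wells without cells; nearly all actives have a fitted effect of over 55% in size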
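Compounds were tested in concentration-response format on HT-1080-NT cells for 48 hours at 37 degrees C. Cell viability came from CellTiter-Glo luminescence; curves were classified by r2, response magnitude and activity.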
TDP1 cell noCPT = qHTS for Inhibitors of human tyrosyl-DNA phosphodiesterase 1 (TDP1): qHTS in cells in absence of CPT; DT40 Tdp1-/- hTDP1 cells, no CPT, ATP luminescence, 48 h; Potency, µM (series often up to 46.2 µM), for inactives: top-dose activity change, negative = growth inhibition, actives largely listed as inhibitors; hit rate 15% among 420,000; also: potency is read from the fitted curve at half-maximal effect; nearly all actives have a fitted effect of over 55% in size
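Chicken DT40 Tdp1-/- cells complemented with human TDP1, screened without camptothecin (DMSO vehicle only), 400 cells/well. Compounds pin-transferred, cells incubated at 37 °C for at least 48 hr. Growth read as ATP-dependent luminescence (CellTiter-Glo, 30 min at RT).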
DT40 TDP1 CPT = growth inhibition of DT40 Tdp1-/-;hTDP1 cells with camptothecin (screen for TDP1 inhibitors). chicken DT40 Tdp1-/-;hTDP1 cells + 20 nM CPT, ATP luminescence, 48 h. Potency, µM (series often up to 46.2 µM), for inactives: top-dose activity change, negative = growth inhibition, hits mostly inhibitors. hit rate 12% among 420,000; also: potency is read from the fitted curve at half-maximal effect; nearly all actives have a fitted effect of over 55% in size
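Cell growth measured by CellTiter-Glo luminescence after a minimum 48 h, 37 C compound exposure with 20 nM CPT in Tdp1-knockout DT40 cells stably expressing hTDP1, seeded 400/well; qHTS titration format.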
IL-1B inflam inh = inhibitors of inflammasome signaling (IL-1 beta secretion) | THP-1 LPS/ATP IL-1B secretion, AlphaLISA, 16 h; hits give low values | activity change, % at 57.5 µM | hit rate 4.7% among 360,000; in the data active = activity change below about -50%; inconclusive = mostly about -30% to -49%
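Secreted IL-1B measured by AlphaLISA bead assay after 16 h compound exposure of THP-1 cells; compounds (final up to 57.5 uM) added 1 h before LPS (250 ng/mL) and ATP (1.25 mM) stimulation; lower signal means less secretion.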
Active calls of the source: *; i = inactive; ? = inconclusive; · = not tested or not shown; ! = a repeat was not active; [ ] = remark or other dose. Many of the other results were omitted from the sample, so hits are more common in it than they were. Unless noted, calls follow the shape of the dose curve; as a rule, active = well fitted curve in the direction sought with a large enough effect; inconclusive = small, poorly fitted or top-dose-only effect, or another doubt; inactive = no such curve, though single readings can be large; an effect the other way counts as inactive or inconclusive. Unless noted, % is scaled to controls: 0 for no effect and ±100 for the full control effect.

SMILES	ALOX12 inh	HT1080 IDH1KD tx	HT1080-NT tox	TDP1 cell noCPT	DT40 TDP1 CPT	IL-1B inflam inh
C=CCn1c(COc2ccccc2)nc2ccccc21	9%	8%	3%	23µM*	?	-13
S=c1nc2ccccc2c2nc(-c3ccccc3Br)[nH]n12	-8%	-5%	-12%	1µM*	2.1µM*	17
COc1ccc2cc(C(=O)N3CCc4nn(C)c(=O)n4CC3)[nH]c2c1	31%	·	·	·	·	·
CN(C)CCN1C(=O)C(O)=C(C(=O)c2cc3ccccc3o2)C1c1ccc(OCc2ccccc2)cc1 (stereo not drawn)	25µM*	·	·	·	·	·
CC[C@H](C)C1OC(=O)[C@@H](C)[C@@H](CC)NC(=O)[C@H](C)N(C)C(=O)C(C)(C)C(=O)C(C)NC(=O)[C@H](Cc2ccc(OC)cc2)N(C)C(=O)[C@H](C(C)C)N(C)C(=O)CNC(=O)[C@H](CC(C)C)N(C)C(=O)CNC1=O (stereo partly drawn)	·	0.18µM*	0.26µM*	0.18µM*	0.15µM*	-10
O=[N+]([O-])c1cc(Cl)ccc1N1CCN(c2ccccc2O)CC1	-16%	-11%	-19%	?	0%	-96*
COc1ccc(C(O)(C(C)C)C(CN2CCOCC2)c2ccccc2)cc1 (stereo not drawn)	-3%	3%	4%	?	?	13
Cc1ccnc2c1ccc1c(C)ccnc12	·	15µM*	13µM*	2.6µM*	0.92µM*	?
O=C(Nc1ccc(S(=O)(=O)NCCc2ccccc2)cc1)c1ccco1	?	-20%	-6%	?	-27%	15
COc1ccc(CCn2c(=O)c3cccnc3n(CC(=O)Nc3ccc(C)c(F)c3)c2=O)cc1OC	?	·	·	21µM*	4.1µM*	·
O=C(C1CCN(S(=O)(=O)N2CCC3(CC2)OCCO3)CC1)N1CCC(Cc2ccccc2)CC1	-29%	4%	0%	?	?	-64*
CC(C)Oc1ccc(CNC(=O)C2Cn3cccc3C(=O)N2)cc1 (stereo not drawn)	31%	·	·	·	·	·
CCc1cccc2c(C(=O)C(=O)Nc3ccc4c(c3)OCCO4)c[nH]c12	27%	·	·	·	·	·
CN1C(=O)C2(Oc3ccccc3C3CC(c4ccccc4)=NN32)c2ccccc21 (stereo not drawn)	·	-17%	-28%	?	23µM*	-14
CCN1C(=O)COC[C@@H]1[C@H](O)c1ccc(NC(=O)CC(C)(C)C)cc1	9%[176 µM]	·	·	·	·	·
NC1(C#Cc2ccc3oc(=O)c(-n4cc(-c5ccsc5)nn4)cc3c2)CCCCC1	-12%	-18%	-2%	8.2µM*	8.2µM*	-99*
COc1ccccc1C(=O)NC(CCSC)C(=O)NCC(c1cccs1)N1CCOCC1 (stereo not drawn)	-4%	-7%	-1%	-24%	-22%	1
CCCCCn1c(CNC(C)=O)nc2ccccc21	23%	-5%	2%	?	?	6
COCCCn1c(SCC(=O)c2ccccc2)nc2ccccc2c1=O	2%	-1%	-18%	23µM*	?	-11
CCN(CC)S(=O)(=O)c1cccc(C(=O)c2c(C)cc3ccccn23)c1	-15%	-14%	0%	21µM*	?	1
CC(=O)NNC(=S)Nc1ccc(C(C)C)cc1	0%	·	·	·	·	·
CCCCCCCCCCCCCCCC[N+](C)(C)CCl	?	-30%	-11%	2.3µM*	1.8µM*	-92*
COc1ccc(-c2oc3ccc(-c4ccc5c(c4)OCO5)cc3c2-c2ccc(OC)nc2)cc1	?	12%	3%	?	?	-14
COC(=O)[C@@]12CCCN1[C@H](c1ccc(-c3ccc(OC)cc3)c(OC)c1)[C@@H]1C(=O)N(C)C(=O)[C@@H]12	-21%	3%	5%	4.1µM*	4.1µM*	19
Nc1ncccc1CN1CCC2(CC1)COCCN2C(=O)OCc1ccccc1	12%[176 µM]	·	·	·	·	·
SMILES	ALOX12 inh	HT1080 IDH1KD tx	HT1080-NT tox	TDP1 cell noCPT	DT40 TDP1 CPT	IL-1B inflam inh
CC(C)NC(=O)C1(C)CCN1C(=O)Cc1ccc(-c2ccccc2)cc1 (stereo not drawn)	2%	?	?	13µM*	16µM*	-1
O=C(c1ccc(N2C(=O)c3ccccc3C2=O)cc1)N1CCCCC1	20%	11%	4%	5%	-6%	5
COCCn1c(SC(C)c2ccc(F)cc2)nnc1-c1ccncc1 (stereo not drawn)	-2%	·	·	·	·	·
Cc1c(CC(=O)NC2CC2)c(=O)oc2cc(O)c(Cl)cc12	-7%	·	·	·	·	·
CC(=O)c1ccc(NC(=O)CC2C(=O)NCCN2C(=O)CN2CCN(CCO)CC2)cc1 (stereo not drawn)	11%	·	·	·	·	·
Cc1nn(CC(=O)Nc2ccccc2)c(C)c1S(=O)(=O)N1CCC(C)CC1	-33%	·	·	·	·	·
Cc1noc(C)c1-c1nc(NCc2cccs2)c2ccccc2n1	28µM*	·	·	23µM*	?	·
COc1ccc(NC(=O)CS(=O)(=O)c2cccc(Cl)c2)cc1	0%	10%	10%	23µM*	?	-25
NC(=O)COc1ccc(C(=O)/C=C2/C(=O)Nc3ccccc32)cc1	-7%	?	-26%	2.9µM*	7.3µM*	-100*
O=C1CC(NNc2ccccc2)C(=O)N1c1ccc(N2CCCCC2)cc1 (stereo not drawn)	6.3µM*	-19%	-26%	?	?	-2
O=C(CNC(=O)c1ccc2c(c1)OCO2)N/N=C/c1cc(Br)ccc1O	9%	12µM*	?	8.2µM*	8.2µM*	115
COC1(OC)N=C(N)C2(C#N)C(c3ccc4c(c3)OCO4)C12C#N (stereo not drawn)	-3%	0%	-4%	?	8.2µM*	-14
N#CC1=C(N)OC2=C(CCc3ccccc32)C1c1ccccc1 (stereo not drawn)	-26%	0.58µM*	0.92µM*	0.92µM*	0.82µM*	13
O=C(N/N=C/c1cc(Br)cc(Br)c1O)c1ccncc1	?	?	?	0.65µM*	2.6µM*	164
CCC(C(=O)Nc1ccncc1)c1ccccc1 (stereo not drawn)	10%	4%	5%	16µM*	?	47
Cc1cccc(N2CCN(C(=O)c3cc4ccc5cccnc5c4[nH]3)CC2)c1C	-19%	·	·	?	23µM*	·
CCc1nc2c(OCC(=O)c3ccc(Cl)cc3Cl)cccn2c1N(C)C(=O)c1cccs1	?	?	?	18µM*	16µM*	?
